Assay results taken from the OligoGym collection.

Target: GATA4
Assay: pooled miR-30 sensor sort-seq; sequence = guide strand
Conditions: shRNA

Going from TTGCTGGAAGCACCGCTGGCGG to TTCTGAGAAGTCGTCAAACATA, the sensor-assay potency score (higher = more potent) falls from -1.56 to -1.72.

First: TTGATGCCGTTCATCTTGTGGT
Second: TGACGGGAGACGCATAGCCTTG
The sensor-assay potency score (higher = more potent) of the first is higher: -0.805 for the first, -1.75 for the second.

First: TTAGCAGTCGTCTTCTTTCCAG
Second: TTTGCTATCCTCCAAGTCCCAG
The sensor-assay potency score (higher = more potent) of the first is higher: -0.572 for the first, -0.913 for the second.

Compared with TGACACACTCTCTGCCTTCTGA, TCAAACATATCGAGATTGGGGT is higher in sensor-assay potency score (higher = more potent): -0.406 for the first, 0.14 for the second.

Compared with TTGTTCTGGAGTCATTACCAGG, AACGTCTGGGACACGGAGCTGC is higher in sensor-assay potency score (higher = more potent): -1.25 for the first, 0.00321 for the second.

Going from TTTATTTTGAGAGATGTTGGAA to TGGAGCTTCATGTAGAGGCCGC, the sensor-assay potency score (higher = more potent) falls from 0.35 to -0.527.

In the case of GAAGTCGTCAAACATATCGAGA, the sensor-assay potency score (higher = more potent) is reported as -1.84.
